Shown are actives, neighbours in structure and some others; about 2.2% of the full set was active somewhere.
DENV2 CPE = inhibitors of DENV2 cytopathic effect, primary screen, cell-based, plate reader, single concentration. AID 651640, 2012. hit rate 1.7% among 350,000. DENV2-infected cells, cytopathic effect rescue. CPE inhibition, % at 9.99 µM; in the data active = CPE inhibition above about 20%, passing the limit was not always enough; inconclusive = no clear call, values can overlap the other calls; tested in BHK-21 cells
Statin myotox sup = suppressors of statin myotoxicity in C2C12 myotubes, primary screen, cell-based, single point, plate reader; C2C12 myotubes + simvastatin, ATP luminescence, 48 h; scaled: DMSO 0, geranylgeraniol control 100; rescue of ATP level, % at 7.49 µM; hit rate 0.78% among 330,000;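 active = mean ATP rescue above about 67%, or every replicate alone reaching that limit, limit read from the data, passing the limit was not always enough; inconclusive = no clear call, values can overlap the other calls; inactive = mean under the limit and some replicate under it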;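 note: myotubes were challenged with 10 µM simvastatin during compound exposure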
PvdQ inh = P. aeruginosa PvdQ acylase inhibitors, primary screen, biochemical, fluorescence, plate reader and imaging, single point; hit rate 0.063% among 340,000; AID 488965, 2010; purified PvdQ acylase; inhibition, % at 10 µM; PvdQ acylase [Pseudomonas aeruginosa LESB58]; in the data active = inhibition above about 30%, passing the limit was not always enough; inconclusive = no clear call, values can overlap the other calls
PGC1a acetyl inh = inhibitors of PGC1a acetylation signal, primary screen, cell-based, U2OS, AlphaScreen, inhibitor mode. AlphaScreen anti-acetyl-lysine; with virally co-expressed GCN5 acetyltransferase. inhibition, % at 15.6 µM. hit rate 0.17% among 350,000. AID 651687, 2012;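 active = every replicate shows inhibition of at least 40%; inconclusive = mean inhibition at least 40% but some replicate below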
miR-122 sensor = miR-122 Renilla sensor signal increase in Huh7, primary screen, miR-122 inhibitor project, cell-based, single point, plate reader; Huh7 miR-122 Renilla luciferase sensor, 48 h; neutral wells = 0, positive control = 100; activation (reporter increase), % at 12.5 µM; hit rate 0.3% among 340,000;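 active = mean replicate activation score at least 90 and every replicate individually at or above 90; inconclusive = only one of the two criteria met; inactive = neither criterion met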;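 note: higher luciferase means less miR-122 activity so hits act as miR-122 inhibitors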
Numbers stand for hits; n = inactive; u = inconclusive; x = no result given; ! = a repeat was not active.

SMILES	DENV2 CPE	Statin myotox sup	PvdQ inh	PGC1a acetyl inh	miR-122 sensor
COc1ccc(C#Cc2ccc([C@H]3[C@@H](CO)N4CCCCN(C(=O)c5ccncc5)C[C@H]34)cc2)cc1	47	n	x	n	n
CC(C)N1C(=O)CCC1C(=O)O (stereo not given)	33	n	n	x	n
COc1cccc(-n2c(Cc3cc(=O)[nH]c(=O)[nH]3)nnc2SCC(=O)N2CCCCCC2)c1	69	n	n	n	n
C/C=C/c1ccc([C@H]2[C@@H](CO)N(C(=O)C3CC3)C23CN(S(=O)(=O)CC)C3)cc1	n	x	x	n	x
C[C@@H]1CN([C@@H](C)CO)C(=O)c2cc(-c3cccnc3)cnc2O[C@@H]1CN(C)C(=O)c1ccccc1F	46	n	x	n	n
C[C@H](CO)N1C[C@H](C)[C@@H](CN(C)CC2CC2)Oc2c(NC(=O)c3cnccn3)cccc2C1=O	n	n	x	n	n
O=C(CC1S/C(=N/N=C/c2c[nH]c3ccccc23)NC1=O)Nc1ccccc1 (stereo not given)	20.3	x	n	u	x
COC(=O)c1ccc(NC(=S)N2CCN(C)CC2)cc1	n	x	n	x	x
Cc1noc(C)c1S(=O)(=O)N(C)C[C@@H]1OCc2ccccc2-c2c(n(C)c3ccccc23)C(=O)N([C@@H](C)CO)C[C@@H]1C	n	n	x	n	x
S=c1nc(-c2ccco2)[nH][nH]1	x	96	n	n	n
CC(C)NC(=O)Nc1ccc2c(c1)C(=O)N([C@H](C)CO)C[C@@H](C)[C@@H](CN(C)Cc1ccncc1)OCCCC[C@@H](C)O2	n	x	x	n	n
CCCNC(=O)N(C)C[C@H]1Oc2cc(C#C[C@H](C)O)ccc2S(=O)(=O)N([C@H](C)CO)C[C@H]1C	42	n	x	n	n
Cc1ccccc1-n1c(SCC(=O)N2CCCCC2)nc(O)cc1=O	n	n	n	x	x
CN(C)S(=O)(=O)c1cc(NC(=O)CN2CCc3ccccc32)ccc1Cl	n	x	n	75	n
CNC(=O)C[C@H]1CC[C@H]2[C@@H](COc3ccc(NC(=O)Nc4ccccc4OC)cc3C(=O)N2C)O1	n	n	x	n	n
CC(C)c1ccccc1NC(=O)Cn1c(-c2ccccc2Cl)nc2ccccc21	x	x	n	43	n
CNC[C@@H]1Oc2ncc(-c3cccc(F)c3)cc2C(=O)N([C@@H](C)CO)C[C@@H]1C	24.6	n	x	n	n
O=C(CN1CCOCC1)N1CCCCN2[C@H](CO)[C@@H](c3ccc(C#Cc4ccccc4F)cc3)[C@H]2C1	27.2	n	x	n	n
O=C(NCCCNCCCNC(=O)c1ccccn1)c1ccccn1	x	115	n	n	n
COCC(=O)N1[C@@H](CO)[C@@H](c2ccccc2)C12CN(C(=O)c1cccc(F)c1)C2	29	x	x	n	x
Cc1ccc(C(=O)NCC(=O)NCC(c2cccs2)N2CCOCC2)cc1C (stereo not given)	93	n	n	n	n
CCC(=O)Nc1ccc2c(c1)OC[C@@H](C)N(CCC(F)(F)F)C[C@H](C)[C@H](OC)CN(C)C2=O	n	n	x	x	n
CN(C)C(=O)C[C@@H]1CC[C@@H]2[C@@H](COc3ccc(NC(=O)C4CCOCC4)cc3C(=O)N2C)O1	n	n	x	n	n
Cc1ccccc1S(=O)(=O)N1[C@@H]2CNC[C@H]1C2c1ccc(/C=C/c2ccccc2)cc1 (stereo not given in full)	25!	x	x	n	x
O=C1CN(S(=O)(=O)Cc2ccccc2)C[C@@H]2[C@@H](c3ccc(C#Cc4cccnc4)cc3)[C@H](CO)N12	n	x	x	n	x
SMILES	DENV2 CPE	Statin myotox sup	PvdQ inh	PGC1a acetyl inh	miR-122 sensor
CC=Cc1ccc2n(c1=O)C[C@H]1[C@H](CO)[C@@H](C(=O)N(C)C)N(CCC(F)(F)F)[C@@H]21 (mixture of isomers)	n	n	x	x	x
COC(=O)C[C@@H]1CC[C@H](NS(=O)(=O)c2ccc(OC)cc2)[C@H](CO)O1	n	n	x	n	x
O=C(NC1CCN(C(=O)NCc2ccccc2)CC1)c1ccco1	x	101	n	n	n
COCC#Cc1ccc([C@@H]2[C@@H](CO)N3CCCCN(C(=O)COC)C[C@H]23)cc1	34	x	x	n	n
Cc1ccc(C(=O)O/N=C/c2c(C(F)(F)F)nn(C)c2Sc2ccc(Cl)cc2)cc1	x	116	n	n	n
OC(c1cc(Cl)cc(Cl)c1)c1ncc(-c2ccccc2F)[nH]1 (stereo not given)	n	n	x	x	150
COc1ccc(-c2cnc3c(c2)C(=O)N([C@@H](C)CO)C[C@H](C)[C@@H](CN(C)C(=O)NC2CCCC2)O3)cc1	n	n	x	n	n
CC(=O)Nc1cccc(OCCCNC(=O)c2ccc(C(C)(C)C)cc2)c1	31	n	x	n	n
CC(C)(C)c1ccc(C(=O)OCC(=O)Nc2sc3c(c2C#N)CCC3)cc1	99	x	n	x	n
O=C(CSc1nccn(-c2ccc(F)c(Cl)c2)c1=O)NC1CCCC1	21.7	n	n	x	x
COc1ccc(NC(=O)N(C)C[C@@H]2OCCCC[C@H](C)Oc3ccc(NC(=O)c4ccncc4)cc3C(=O)N([C@@H](C)CO)C[C@@H]2C)cc1	n	x	x	n	n
CCCOC(=O)C1=C(C)NC2=C(C(=O)CC(C)(C)C2)C1c1ccc(N(C)C)cc1 (stereo not given)	x	x	n	n	n
CCSc1nc2sc3c(c2c(=O)n1CC)CCC3	39.8	n	n	n	n
O=C(Cc1ccc(Cl)cc1)OCc1nnc(-c2ccccc2)o1	n	n	n	n	n
CC(C)NC(=O)NCC[C@@H]1CC[C@H](NC(=O)c2ccc(F)cc2)[C@H](CO)O1	n	n	x	n	n
C[C@@H]1CN([C@H](C)CO)C(=O)c2cc(NC(=O)c3ccncc3)ccc2O[C@@H](C)CCCCO[C@H]1CN(C)Cc1ccc(Cl)c(Cl)c1	85.4	x	x	n	x
COc1ccc(NC(=O)Nc2ccc3c(c2)CC(=O)N([C@H](C)CO)C[C@@H](C)[C@H](CN(C)S(=O)(=O)c2ccc(C)cc2)O3)cc1	34.3	x	x	n	x
CO[C@H]1CN(C)C(=O)c2ccc(NS(=O)(=O)c3ccc(-c4ccccc4)cc3)cc2OC[C@@H](C)NC[C@@H]1C	29	x	x	n	x
O=C(NC1CCC1)[C@H]1[C@H](CO)[C@H]2Cn3c(ccc(C4=CCCCC4)c3=O)[C@H]2N1C(=O)C1CCOCC1	65	n	x	x	x
C[C@@H]1CN([C@H](C)CO)C(=O)c2cccc(NC(=O)CCCCCC(=O)Nc3ccccc3N)c2O[C@@H]1CN(C)Cc1ccc(Cl)c(Cl)c1	n	x	x	n	x
